# High-throughput results deposited in PubChem by National Center for Advancing Translational Sciences (NCATS).
# Hits are enriched below; roughly 12% of the tested compounds scored in any of these assays.
# BAZ2B block – qHTS Assay for Inhibitors of BAZ2B | Bromodomain adjacent to zinc finger domain protein 2B (Homo sapiens), Q9UIF8 | AlphaScreen BAZ2B-H3K14Ac peptide displacement | Potency, µM (doses to about 114 µM), inactives show at the top dose activity change, negative = inhibition, actives largely listed as inhibitors | hit rate 4.4% among 360,000; note: potency is the fitted concentration of half-maximal effect; % is set by controls: 0 for no effect and ±100 for the full control effect; nearly all actives have a fitted effect of over 60% in size
#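 Inhibition is scored as reduced AlphaScreen emission. The BAZ2B/b-H3(5-23)K14Ac complex (50 nM each) in PBS pH 7.4, 0.01% Tween-20 meets compound (up to 110 uM) for 30 min at RT before bead addition.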
# PLK1 PBD inh – qHTS for Inhibitors of PLK1-PDB (polo-like kinase 1 - polo-box domain): Primary Screen | Plk1 PBD binding of FITC phosphopeptide, fluorescence polarization | Serine/threonine-protein kinase PLK1 (Homo sapiens), P53350 | hit rate 2.8% among 360,000 | Potency, µM, inactives show max response, negative = inhibition, hits mostly inhibitors; note: potency is the fitted concentration of half-maximal effect; series mostly up to about 57 µM; % is set by controls: 0 for no effect and ±100 for the full control effect; nearly all actives have a fitted effect of over 65% in size
# Target sequence (P53350 whole entry, looked up, the tested form may be a part): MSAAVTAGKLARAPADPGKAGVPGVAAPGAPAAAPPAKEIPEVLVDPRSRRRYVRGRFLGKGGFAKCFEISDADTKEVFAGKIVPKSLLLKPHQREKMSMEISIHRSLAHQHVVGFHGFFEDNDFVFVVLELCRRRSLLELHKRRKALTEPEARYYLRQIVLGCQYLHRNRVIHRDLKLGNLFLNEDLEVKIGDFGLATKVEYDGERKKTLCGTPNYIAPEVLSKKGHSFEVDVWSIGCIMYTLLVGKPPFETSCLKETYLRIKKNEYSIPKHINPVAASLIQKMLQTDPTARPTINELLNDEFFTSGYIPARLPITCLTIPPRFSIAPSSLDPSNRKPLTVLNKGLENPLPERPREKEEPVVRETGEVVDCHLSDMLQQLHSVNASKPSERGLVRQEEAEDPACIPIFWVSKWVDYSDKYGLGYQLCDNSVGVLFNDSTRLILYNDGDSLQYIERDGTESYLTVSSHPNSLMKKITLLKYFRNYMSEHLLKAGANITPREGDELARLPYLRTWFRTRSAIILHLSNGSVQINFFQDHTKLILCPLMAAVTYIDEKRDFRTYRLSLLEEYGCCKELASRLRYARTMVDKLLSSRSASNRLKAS
# JMJD2A Tudor – qHTS Assay for Inhibitors of JMJD2A-Tudor Domain; Lysine-specific demethylase 4A (Homo sapiens), O75164; AID 504339, 2011; AlphaScreen JMJD2A-Tudor / H3K4me3 peptide binding; hit rate 4.4% among 390,000; Potency, µM (doses to about 114 µM), for inactives: top-dose activity change, negative = inhibition, hits mostly inhibitors; note: potency is the fitted concentration of half-maximal effect; % is set by controls: 0 for no effect and ±100 for the full control effect; nearly all actives have a fitted effect of over 50% in size
# PI5P4K alpha inh – qHTS for Inhibitors of phosphatidylinositol 5-phosphate 4-kinase (PI5P4K); PI5P4Kalpha enzyme, ADP-Glo luminescence, 60 min; active compounds read low; AID 652105, 2013; max response, %; hit rate 1.2% among 330,000; active = max response of -50% or lower; inconclusive = between -30% and -50%; inactive = -30% or higher; note: value at the top dose of about 77 µM; % is set by controls: 0 for no effect and ±100 for the full control effect
#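 Compounds were pin-transferred onto PI5P4Kalpha and substrate in HEPES pH 7.4 buffer with EGTA, CHAPS and 5% DMSO. ATP (5 microM final) started the reaction, which ran 60 minutes at room temperature before ADP-Glo detection.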
# G9a block – qHTS Assay for Inhibitors of Histone Lysine Methyltransferase G9a; Histone-lysine N-methyltransferase EHMT2 (Homo sapiens), Q96KQ7; G9a H3K9 monomethylation, AlphaScreen, 2 h; Potency, µM (top dose mostly 102 µM), for inactives: at the top dose activity, negative = inhibition, usual class: inhibitors; hit rate 8.8% among 350,000; AID 504332, 2011; note: potency is the fitted concentration of half-maximal effect; % is set by controls: 0 for no effect and ±100 for the full control effect; nearly all actives have a fitted effect of over 75% in size
#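 Compounds were preincubated with 20 nM G9a for 15 min, after which biotinylated H3K9 peptide (500 nM) and SAM (20 uM) started a 2 h room-temperature reaction. Monomethylated product was quantified by antibody-based AlphaScreen chemiluminescence.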
# HP1b binding inh – HTS for Inhibitors of HP1-beta Chromodomain Interactions with Methylated Histone Tails. Potency, µM (top dose mostly 114 µM), for the others: at the top dose activity change, negative = inhibition, usual class: inhibitors. AlphaScreen HP1-beta / biotin-H3K9me3 peptide binding. Chromobox protein homolog 1 (Homo sapiens), P83916. hit rate 0.56% among 390,000. AID 540317, 2011; note: potency is the fitted concentration of half-maximal effect; nearly all actives have a fitted effect of over 70% in size
#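 AlphaScreen: HP1-beta (50 nM) preformed 30 min with biotin-H3(1-18)K9me3 peptide (50 nM) in PBS pH 7.4, 0.01% Tween-20. Compound added for 30 min at RT, then streptavidin donor/nickel chelate acceptor beads (10 ug/mL) for 30 min.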
# Starred values were filed as active, the others as inactive; ? = inconclusive; . = not tested or not shown; [ ] = another dose, or the depositor's remark. Unless noted, calls come from the whole dose curve; as a rule, active = well fitted curve in the direction sought with a large enough effect; inconclusive = small, poorly fitted or top-dose-only effect, or another doubt; inactive = no such curve, though single readings can be large; an effect the other way counts as inactive or inconclusive.
SMILES,BAZ2B block,PLK1 PBD inh,JMJD2A Tudor,PI5P4K alpha inh,G9a block,HP1b binding inh
O=[N+]([O-])c1ccccc1CN1CCN(S(=O)(=O)c2ccccc2)CC1,.,0%,20µM*,-5,.,?
CCOC(=O)C1=C(c2ccccc2)OC(N)=C(C#N)C1c1ccncc1 (stereo not drawn),-19%,-17%,-20%,-10,45µM*,29%
Cc1cccc(OCCCN2CCOCC2)c1C,?,3%,25µM*,1,.,?
Clc1cc(Br)ccc1OCCn1ccnc1,22µM*,-5%,3.2µM*,.,8.9µM*,?
COc1ccc(C(=O)N(Cc2ccccc2)Cc2cccs2)c(O)c1,.,.,-34%,.,.,.
Cc1nc(NS(=O)(=O)c2ccccc2)sc1NC(=O)OCCN(C)C,-5%,21µM*,-8%[11.4 µM],-20,?,26%
O=C(Cc1c(F)cccc1Cl)NNC(=S)Nc1ccc(S(=O)(=O)Nc2ncccn2)cc1,-4%,-7%,-18%,-11,28µM*,41%
COc1ccc(-c2cc(-c3ccccc3)nc(SCC(=O)Nc3ncc(C)s3)c2C#N)cc1,-33%,-14%,-19%,0,?,21%
COc1ccc(C)cc1S(=O)(=O)NCc1ccccn1,.,3%,.,-2,.,.
Cc1cccc2nc(CSc3nnnn3-c3ccccc3)cn12,-2%,-27%,-27%[57.1 µM],3,-12%,61%
COc1ccc(/C=N/NC(=O)C2c3ccccc3-c3ccccc32)cc1,-4%,-11%,-19%,-6,45µM*,29%
CCCCN([C@H](CO)C(C)C)S(=O)(=O)c1ccccc1Br,.,-14%,-10%,1,.,60%
COc1cccc(S(=O)(=O)NCc2ccc(C(=O)N3CCN(c4ccccc4)CC3)cc2)c1,-24%,-1%,-24%,-6,63µM*,15%
CCOC(=O)c1sc(NC(=O)C2c3ccccc3Oc3ccccc32)c(C#N)c1C,-1%,.,-11%,.,2.2µM*,-14%
Oc1cccc(/C=N/c2c(-c3ccco3)nc3ccccn23)c1,56µM*,-15%,?,.,50µM*,?
Cc1ccc(C)c(N2CCN(C(=O)CSc3ccsc3[N+](=O)[O-])CC2)c1,?,-22%,?,?,32µM*,-16%
COc1ccc(/C(C)=N/OCC(=O)Nc2nc3ccccc3s2)cc1OC,?,-1%,-35%,5,50µM*,-11%
CC(C)c1ccc(OCC(=O)N2CCc3ccccc3C2)cc1,7%,-3%,25%,4,?,97%
CCC(CC)C(=O)c1c[nH]c(C(=O)NCc2ccc(F)cc2)c1,-17%,-6%,-10%,-1,19%,27%
Cc1cccc(N2CCN(C(=O)Cn3sc4nc(C)cc(C)c4c3=O)CC2C)c1 (stereo not drawn),?,1.7µM*,3.2µM*,-55*,1.3µM*,8.9µM*
CCOC(=O)CCC(=O)Nc1nnc2n1CCS2,?,.,40µM*,.,13µM*,-7%[57 µM]
O=S(=O)(Nc1ccc(S(=O)(=O)N2CCOCC2)cc1)c1ccc(Br)cc1,-2%,-5%,-9%,8,-13%,5%
O=C(Cc1ccccc1)NCC(=O)N1CCN(c2ccc(F)cc2)CC1,.,1%,.,0,.,.
CCCCOC(=O)C1CCCC(C(=O)OCCCC)N1 (stereo not drawn),-1%,-2%,-31%,2,50µM*,38%
COc1ccc(-n2nnnc2C(c2ccccc2OC(F)(F)F)N2CCN(C/C=C/c3ccccc3)CC2)cc1 (stereo not drawn),.,5%,.,15,.,.
SMILES,BAZ2B block,PLK1 PBD inh,JMJD2A Tudor,PI5P4K alpha inh,G9a block,HP1b binding inh
O=C(c1cccc(F)c1)N1CCC2(CCCN(c3ncccn3)C2)CC1,.,.,.,.,8%[12.7 µM],.
CCC(C)NC(=O)c1ccc2c(c1)N=C(C)c1cc(C)ccc1S2 (stereo not drawn),-26%,.,-20%,.,?,13%
COc1cc(OC)cc(C(=O)Nc2nnc(-c3cccnc3)o2)c1,56µM*,-4%,6%,1,7%,45%
c1ccc(Oc2cccc(CN3CCCCC3)c2)cc1,?,-7%,-12%,.,-10%,10%
Cc1ccc2nc(SCC(=O)c3ccccc3)nc(=O)n2c1,-4%,-3%,-7%,0,-16%[0.501 µM],27%
COc1ccc(CNC(=O)Cc2c(C)c3c(cc(C)c4c(C)c(C)oc43)oc2=O)cc1,0%,.,-14%,.,-1%[59 µM],46%
CCn1c(C)nc2cc(C(=O)NNC(=S)Nc3ccc(OC)cc3)ccc21,-3%,-22%,-8%,0,40µM*,26%
COc1cccc(CNC(=O)CCNC(=O)c2ccc(Br)o2)c1,-11%,13µM*,?,-19,-4%[59 µM],-1%
Cc1nnc(SCC(=O)Nc2ccc(Br)cc2)[nH]c1=O,-38%,.,-18%,.,-14%[59 µM],13%
Cc1nn(C)c2c1c(C(F)(F)F)cc(=O)n2CC(=O)N1CCCCC1,-15%,.,2%,.,1%[59 µM],8%
Cc1ccc(OCCN2CCN(C)CC2)c([N+](=O)[O-])c1,50µM*,-2%,3.5µM*,4,2.5µM*,-45%
CC(=O)Nc1ccc2c(c1)OCCOCCOc1cc(NC(C)=O)ccc1OCCO2,-16%,-8%,-14%,2,50µM*,9%
O=[N+]([O-])c1ccc(O)c(/C=N/n2c(-c3ccccc3)n[nH]c2=S)c1,-10%,-20%,5.6µM*,-28,-14%[0.501 µM],12%
COc1ccc(-c2csc3ncnc(N4CCN(c5ccc(OC)cc5)CC4)c23)cc1,10µM*,1%,32µM*,1,.,?
COc1ccc(-n2c(C)cc(/C=C3/SC(=S)N(C)C3=O)c2C)cc1,-36%,-18%,-13%,2,-11%[59 µM],12%
Cc1ccc(N(C)S(=O)(=O)c2cccc(C(=O)Nc3ccc(N4CCOCC4)cc3)c2)cc1,?,?,?,-3,?,7%
Cc1ccc(NC(=O)Cn2sc3nc(C)cc(C)c3c2=O)c(Cl)c1,45µM*,1.5µM*,1.6µM*,-72*,0.35µM*,?
Cc1cc(C)c(Cn2c(=O)n(CCC(=O)NCCc3ccccc3)c(=O)c3ccccc32)c(C)c1,3%,.,-1%,.,11%[59 µM],39%
CCOC(=O)c1ccc(N2C(=O)CC(Sc3nc(C)cc(C)n3)C2=O)cc1 (stereo not drawn),-8%,-5%,12%,0,-11%[59 µM],56%
